Bioassay records: PubChem, National Center for Advancing Translational Sciences (NCATS)
Marburg entry inh: Marburg virus entry inhibition; Marburg virus pseudotyped entry inhibition, cell reporter; Potency, µM (top dose mostly 37.8 µM), hits mostly inhibitors; hit rate 1.8% among 300,000; calls by dose curve; tested in HEK293 cells
FMDV antiviral: antivirals against foot and mouth disease virus; FMDV antiviral cell-based qHTS; Potency, µM (highest dose often 57.9 µM), actives largely listed as inhibitors; hit rate 1.2% among 410,000; AID 1159524; calls by dose curve; tested in HEK293T cells; further: read-out not given here; nearly all actives have a fitted effect of over 45% in size
LASV entry inh: blocks Lassa virus binding to or entry into cells. Lassa virus pseudotype entry inhibition, cell reporter. Potency, µM (top dose mostly 37.9 µM), hits mostly inhibitors. hit rate 1.2% among 300,000; calls by dose curve; tested in HEK293 cells; further: nearly all actives have a fitted effect of over 50% in size
HCV inh: HCV inhibition. Potency, µM (doses to about 41.8 µM), most hits filed as inhibitors. hit rate 3.4% among 340,000. Huh7.5.1 HCVcc-Cre infection, luciferase reporter, 44 h; active means well fitted inhibition curve with a large enough effect; inconclusive means small, poorly fitted or top-dose-only effect, or another doubt; inactive means no such curve, though single readings can be large or run the other way
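Compounds are dispensed onto cells plated 4 h earlier at 1,000 per well, with HCVcc-Cre virus (about 0.5 moi) added next. Following 44 h of culture, luminescent signal is measured for 15 sec after 15 min with substrate at room temperature.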
HCMV antiviral: blocks human cytomegalovirus replication | AID 1259415 | HFF cells, HCMV-luciferase reporter, 72 h; stronger effect = lower value | hit rate 4.5% among 410,000 | activity change, negative = inhibition, % at 57.5 µM; in the data active means activity change below about -60%; inconclusive means no clear call, values can overlap the other calls; inactive means above about -39%
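HFF cells seeded 16 h at 37C, treated with compounds, infected with luciferase-reporter HCMV at MOI 1 PFU/cell; luciferase read at 72 h post infection, normalized to buffer-only and Salinomycin controls.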
Of the large screens only hits and unclear results are named; the others gave an inactive call; ! = repeats disagree. Shown are actives, neighbours in structure and some others; about 7.9% of the full set was active somewhere.

CCCS(=O)(=O)c1ncc(Cl)c(C(=O)N(Cc2ccccc2)Cc2ccco2)n1	Marburg entry inh inconclusive, FMDV antiviral 16µM, LASV entry inh inconclusive, HCMV antiviral -98 (no result: HCV inh)
COc1cc(Cl)c(C)cc1Nc1c2c(nc3ccccc13)CCC2	Marburg entry inh inconclusive, FMDV antiviral inconclusive, LASV entry inh inconclusive, HCMV antiviral -100.7 (no result: HCV inh)
CCCCN(Cc1cc2cc(OC)ccc2[nH]c1=O)S(=O)(=O)c1ccc(C)cc1	FMDV antiviral inconclusive, HCV inh 13µM, HCMV antiviral -70 (no result: Marburg entry inh, LASV entry inh)
CC(=O)OCCN(CCCn1c(-c2ccncc2)nc2ccccc21)c1nc(CN2CCCCC2)cs1	HCV inh 2.51µM (no result: Marburg entry inh, LASV entry inh)
CCN(CC)C(=O)c1ccc(NC(=O)CCn2nc(-c3ccc(C)cc3)c3ccccc3c2=O)cc1	Marburg entry inh inconclusive, FMDV antiviral inconclusive, LASV entry inh inconclusive, HCMV antiviral -65 (no result: HCV inh)
CC(NC(=O)c1ccco1)c1nnc2n1CCN(Cc1ccc(Cl)cc1)CC2 (configuration not stated)	none (no result: Marburg entry inh, LASV entry inh, HCV inh, HCMV antiviral)
Cc1cc(C(=O)CS(=O)(=O)c2ccc(Cl)cc2)cc(C)c1O	HCV inh 11.2µM (no result: Marburg entry inh, LASV entry inh)
CCNC(=O)C1CCCN(c2nn3cc(-c4ccc(C)cc4)nc3s2)C1 (configuration not stated)	FMDV antiviral 20µM, HCMV antiviral inconclusive (no result: Marburg entry inh, HCV inh)
CC(C)[C@H](NC(=O)C1CCCC1)C(=O)N1CCC[C@H]1C(=O)NCCc1ccccc1Cl	none (no result: Marburg entry inh, FMDV antiviral, LASV entry inh, HCV inh)
O=C(c1ccccc1[N+](=O)[O-])N1CCC[C@@H]1c1noc2ccccc12	HCMV antiviral -61.6 (no result: Marburg entry inh, FMDV antiviral, LASV entry inh, HCV inh)
CC1(C)CN(c2ccc(Br)cc2)C(=O)[C@H]1CC(=O)Nc1ccccc1	FMDV antiviral inconclusive (no result: Marburg entry inh, LASV entry inh, HCV inh)
Cc1cc(=O)oc2c(N)c(O)ccc12	none (no result: Marburg entry inh, LASV entry inh)
O=C(NCc1ccc(Cl)c(Cl)c1)O[C@H]1CC[C@@]23CCCN2C(=O)CCC[C@H]3[C@H]1Cc1ccccc1	none (no result: Marburg entry inh, FMDV antiviral, LASV entry inh, HCV inh)
CCCc1cc(=O)n2nc(N3CCC(C(=O)N4CCN(c5cccc(OC)c5)CC4)CC3)sc2n1	FMDV antiviral inconclusive, HCV inh inconclusive, HCMV antiviral -70 (no result: Marburg entry inh, LASV entry inh)
COc1ccccc1OCC(=O)Nc1cc(Cl)ccc1N1CCCCC1	Marburg entry inh inconclusive, FMDV antiviral inconclusive, HCV inh 10µM, HCMV antiviral inconclusive
O=C(Nc1ccc(N2CCCCC2)c(Cl)c1)c1cccnc1	Marburg entry inh 1µM, LASV entry inh 0.89µM, HCV inh inconclusive, HCMV antiviral -78
COc1cccc(CN(C)CC(=O)Nc2cc3oc4ccccc4c3cc2OC)c1	Marburg entry inh inconclusive, HCV inh 16µM
CC(CCC(=O)OC[C@H]1O[C@H](C#Cc2ccccc2)C=C[C@H]1Oc1ccc(C)cc1)=NOC[C@@H](O)[C@H]1O[C@@H]2OC(C)(C)O[C@H]2[C@@H]1O	none (no result: FMDV antiviral, HCV inh, HCMV antiviral)
CCc1ccc2nc(N3CCC(C(=O)N4CCC5(CC4)OCCO5)CC3)sc2c1	HCV inh 11µM, HCMV antiviral inconclusive
CC(Sc1nc(-c2ccc(F)cc2)cs1)C(=O)N1c2ccccc2CC1C (configuration not stated)	Marburg entry inh inconclusive, FMDV antiviral inconclusive, LASV entry inh inconclusive, HCV inh 22.4µM
Cc1ccc2[nH]cc(C(=O)NCc3cccs3)c(=O)c2c1	LASV entry inh inconclusive, HCV inh 10µM (no result: FMDV antiviral)
CC(C)[C@@H](OCc1ccccc1)[C@H](C)CO/N=C1/[C@H]2OC2[C@@H](O)[C@H]2[C@H]1CCn1c(=O)n(-c3ccccc3)c(=O)n12 (some centres not stated)	none (no result: FMDV antiviral, LASV entry inh, HCV inh, HCMV antiviral)
CCOc1ccccc1OCC(=O)Nc1cc(S(=O)(=O)N2CCCCC2)ccc1N1CCN(CC)CC1	Marburg entry inh inconclusive, HCV inh inconclusive
CC(=O)NCc1ccc(C(=O)CCl)s1	Marburg entry inh 4.5µM, FMDV antiviral 28µM, LASV entry inh inconclusive, HCV inh inconclusive
C/C(=N\O)c1oc2ccc3c(C)cc(=O)oc3c2c1C	HCMV antiviral -63
CCOC(=O)c1ccoc1CN1CCN(S(=O)(=O)c2ccc(C)c(C)c2)CC1	HCV inh inconclusive, HCMV antiviral -62.8
O=C(OCc1cn([C@H]2CN(CC3CCCCC3)[C@@H](c3ccc(Cl)cc3)C[C@H]2O)nn1)c1ccccc1	Marburg entry inh 14.1µM (no result: FMDV antiviral, LASV entry inh, HCV inh, HCMV antiviral)
CCC[C@@H]1[C@@H]2C(=O)N(c3ccccc3OC)C(=O)[C@H]2ON1c1ccccc1	none (no result: FMDV antiviral, LASV entry inh, HCV inh, HCMV antiviral)
COc1ccc(CN(CCN(C)C)c2ccccn2)cc1	Marburg entry inh 16µM!, HCV inh inconclusive
CSCCC(NC(=O)c1ccccc1Br)C(=O)NC(C)CCc1ccccc1 (configuration not stated)	LASV entry inh inconclusive (no result: HCV inh)
CCCCOC(=O)Nc1ccc(S(=O)(=O)Nc2nc(C)cc(C)n2)cc1	none
CC(=O)N1CCCc2cc(S(=O)(=O)N3CCC(C(=O)NCCC(C)C)CC3)ccc21	none (no result: Marburg entry inh, HCV inh)
O=C(Cn1cc([N+](=O)[O-])ccc1=O)NCC1COc2ccccc2O1 (configuration not stated)	Marburg entry inh inconclusive
Cc1nc2ncnn2c(N2CCCC(C(=O)Nc3ccccc3Br)C2)c1C (configuration not stated)	FMDV antiviral inconclusive, LASV entry inh inconclusive, HCV inh inconclusive, HCMV antiviral -64
NS(=O)(=O)c1ccc(Nc2nc(-c3ccc4ccccc4c3)cs2)cc1	FMDV antiviral inconclusive, LASV entry inh inconclusive, HCV inh inconclusive
O=C(/C=C/c1cccc([N+](=O)[O-])c1)Nc1ccccc1N1CCOCC1	FMDV antiviral inconclusive, HCMV antiviral -60.5
COc1ccc(C(=O)Nc2ccccc2C(=O)NCc2cccnc2)cc1OC	none
CC1CCc2c(sc(NC(=O)c3ccco3)c2C(=O)O)C1 (configuration not stated)	Marburg entry inh 3.55µM, LASV entry inh inconclusive, HCV inh inconclusive
O=C(Nc1ccc(Br)cc1)c1ccc(Cl)c(S(=O)(=O)N2CCCCCC2)c1	FMDV antiviral 28µM, LASV entry inh inconclusive (no result: Marburg entry inh, HCV inh)
COC(=O)[C@]1(C)N[C@H](CN(C)C(=O)c2ccc(C)cc2)[C@@H]2C(=O)N(Cc3ccccc3)C(=O)[C@@H]21	none (no result: Marburg entry inh, LASV entry inh)
CC1CCCCN1C(=S)NC(=O)c1ccco1 (configuration not stated)	none
CCc1cccc2c(-c3ccccc3)nc(SCC(=O)Nc3ccccc3OC)nc12	none (no result: HCV inh)
c1ccc2c(Nc3ccc4c(c3)OCCO4)c3c(nc2c1)CCCC3	Marburg entry inh inconclusive, LASV entry inh 7.94µM, HCV inh inconclusive, HCMV antiviral -72.9
CN(CC(=O)Nc1ccc(Cl)c(C(F)(F)F)c1)C(=O)c1cc(-c2ccncc2)nc2ccccc12	Marburg entry inh inconclusive, FMDV antiviral 28µM, HCV inh inconclusive
COc1cc(C(=O)NNC(=O)COc2ccccc2Cl)ccc1OCC(=O)N1CCOCC1	none (no result: Marburg entry inh, LASV entry inh)
COCCCNC(=O)C1CCN(c2nc3ccc(C)cc3[nH]2)CC1	none (no result: Marburg entry inh, HCV inh)
CC(C)(C)NC(=O)c1csc(C(O)c2ccc(C(C)(C)C)cc2)n1 (configuration not stated)	HCMV antiviral -96 (no result: Marburg entry inh, FMDV antiviral, LASV entry inh, HCV inh)
Cc1ccsc1C(=O)Nc1cc(C(C)(C)C)nn1-c1ccccc1	HCV inh inconclusive, HCMV antiviral -109.7
CC(C)(CCO)Nc1ncnc2onc(-c3ccc(F)cc3)c12	HCMV antiviral -64
Cc1nn(C)c(Cl)c1CN1CCC(CO)(CCOc2ccccc2)CC1	Marburg entry inh inconclusive, FMDV antiviral inconclusive
